Measurements from PubChem BioAssay (NCI).
This is part of a sample that, as a whole, favours compounds with a hit. Of some 83,000 tested, about 20% had one in any assay.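 Activity criterion: percent growth below 10, measured after cells in 96-well plates were exposed to a single compound concentration for 48 hours.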 Activity calls are given as the source filed them.

What was measured:
Experiment in all cases: NCI-60 one-dose screen, 48 h (100 = growth as untreated, 0 = no growth, -100 = all killed)
Conditions in all cases: 10 µM unless noted
NCI-H23 lung = test system: NCI-H23 lung
NCI-H226 lung = test system: NCI-H226 lung
NCI-H322M lung = test system: NCI-H322M lung
HOP-62 NSCLC = test system: HOP-62 NSCLC
NCI-H460 lung = test system: NCI-H460 lung
HOP-92 NSCLC = test system: HOP-92 NSCLC
NCI-H522 lung = test system: NCI-H522 lung
A549/ATCC NSCLC = test system: A549/ATCC NSCLC
786-0 renal = test system: 786-0 renal
COLO 205 colon = test system: COLO 205 colon
DU-145 prostate = test system: DU-145 prostate
K-562 leukemia = test system: K-562 leukemia
MALME-3M melanoma = test system: MALME-3M melanoma
MDA-MB-231 breast = test system: MDA-MB-231 breast
RXF 393 renal = test system: RXF 393 renal
SF-268 CNS = test system: SF-268 CNS
SF-295 CNS = test system: SF-295 CNS
SF-539 CNS = test system: SF-539 CNS
UACC-257 melanoma = test system: UACC-257 melanoma
M14 melanoma = test system: M14 melanoma

Measured: growth

O=C1/C(=C/c2ccccn2)SC(=S)N1N1CCOCC1
inactive: NCI-H23 lung 96.7% | NCI-H226 lung 95.1% | NCI-H322M lung 97.5% | HOP-62 NSCLC 96.6% | NCI-H460 lung 104% | HOP-92 NSCLC 84.8% | NCI-H522 lung 86.8% | A549/ATCC NSCLC 103% | 786-0 renal 103% | COLO 205 colon 103% | DU-145 prostate 104% | K-562 leukemia 103% | MALME-3M melanoma 92.2% | MDA-MB-231 breast 92% | RXF 393 renal 92.5% | SF-268 CNS 99% | SF-295 CNS 95.8% | SF-539 CNS 105% | UACC-257 melanoma 91.8% | M14 melanoma 100%

NS(=O)(=O)c1ccc(C(=O)N=Nc2c(O)[nH]c3ccc(Cl)cc23)cc1
inactive: NCI-H23 lung 98.3% | NCI-H226 lung 103% | NCI-H322M lung 104% | HOP-62 NSCLC 100% | NCI-H460 lung 106% | HOP-92 NSCLC 103% | NCI-H522 lung 89.3% | A549/ATCC NSCLC 104% | 786-0 renal 102% | COLO 205 colon 120% | DU-145 prostate 102% | K-562 leukemia 98.3% | MALME-3M melanoma 90.3% | MDA-MB-231 breast 98.7% | RXF 393 renal 109% | SF-268 CNS 91.9% | SF-295 CNS 98.7% | SF-539 CNS 96.4% | UACC-257 melanoma 103% | M14 melanoma 102%

CCOC(=O)C/C(=N\Nc1cc(=O)[nH]c2ccc(OC)cc12)C(=O)OCC
inactive: NCI-H23 lung 99.4% | NCI-H226 lung 97.6% | NCI-H322M lung 94.9% | HOP-62 NSCLC 105% | NCI-H460 lung 100% | HOP-92 NSCLC 87.2% | NCI-H522 lung 109% | A549/ATCC NSCLC 105% | 786-0 renal 107% | COLO 205 colon 114% | DU-145 prostate 99.6% | K-562 leukemia 89.3% | MALME-3M melanoma 104% | MDA-MB-231 breast 98.4% | RXF 393 renal 96.4% | SF-268 CNS 98% | SF-295 CNS 101% | SF-539 CNS 90.9% | UACC-257 melanoma 108% | M14 melanoma 102%

CCOC(=O)CNC1=C(Cl)C(=O)N(Cc2ccc(Cl)cc2)C1=O
inactive: NCI-H23 lung 102% | NCI-H226 lung 99.7% | NCI-H322M lung 97% | HOP-62 NSCLC 98% | NCI-H460 lung 104% | HOP-92 NSCLC 93.4% | NCI-H522 lung 89.1% | A549/ATCC NSCLC 106% | 786-0 renal 99% | COLO 205 colon 118% | DU-145 prostate 113% | K-562 leukemia 106% | MALME-3M melanoma 93.9% | MDA-MB-231 breast 104% | RXF 393 renal 120% | SF-268 CNS 98.5% | SF-295 CNS 108% | SF-539 CNS 90.6% | UACC-257 melanoma 106% | M14 melanoma 105%

O=C1Nc2ccc(Cl)cc2/C1=C/c1ccc[nH]1
inactive: NCI-H23 lung 66.3% | NCI-H226 lung 97.4% | NCI-H322M lung 69.4% | HOP-62 NSCLC 95.8% | NCI-H460 lung 82.3% | HOP-92 NSCLC 133% | NCI-H522 lung 71.4% | A549/ATCC NSCLC 90.3% | 786-0 renal 108% | COLO 205 colon 126% | DU-145 prostate 83.6% | K-562 leukemia 100% | MALME-3M melanoma 99.1% | MDA-MB-231 breast 40.7% | RXF 393 renal 74% | SF-268 CNS 96.4% | SF-295 CNS 109% | SF-539 CNS 88.6% | UACC-257 melanoma 118% | M14 melanoma 78.4%

Nc1nc(C(=O)N/N=C/c2ccc(F)cc2)nn1-c1ccc(S(N)(=O)=O)cc1
inactive: NCI-H23 lung 101% | NCI-H226 lung 99% | NCI-H322M lung 91.1% | HOP-62 NSCLC 98.8% | NCI-H460 lung 106% | HOP-92 NSCLC 98.9% | NCI-H522 lung 88.8% | A549/ATCC NSCLC 95% | 786-0 renal 97.2% | COLO 205 colon 112% | DU-145 prostate 104% | K-562 leukemia 103% | MALME-3M melanoma 89.2% | MDA-MB-231 breast 96.4% | RXF 393 renal 95.5% | SF-268 CNS 95.7% | SF-295 CNS 102% | SF-539 CNS 98.9% | UACC-257 melanoma 103% | M14 melanoma 99.5%

c1ccc(-c2nc3ccccc3[nH]2)c(OCCCCCOc2ccccc2-c2nc3ccccc3[nH]2)c1
active: HOP-92 NSCLC -21.4% | A549/ATCC NSCLC 8.77% | K-562 leukemia -11.6% | SF-539 CNS 7.96%
inactive: NCI-H23 lung 80.1% | NCI-H226 lung 85.2% | NCI-H322M lung 103% | HOP-62 NSCLC 124% | NCI-H460 lung 59.6% | NCI-H522 lung 66.1% | 786-0 renal 93% | COLO 205 colon 112% | DU-145 prostate 39.9% | MALME-3M melanoma 66.2% | MDA-MB-231 breast 70.5% | RXF 393 renal 81.1% | SF-268 CNS 55.1% | SF-295 CNS 87.3% | UACC-257 melanoma 71% | M14 melanoma 95.1%

CCN(CC)CCCC(Cc1ccccc1)Nc1c2ccc(Cl)cc2nc2ccc(OC)cc12 (stereo not given)
inactive: NCI-H23 lung 67.1% | NCI-H226 lung 84.4% | HOP-62 NSCLC 67.3% | NCI-H460 lung 28.6% | A549/ATCC NSCLC 39.3% | DU-145 prostate 62.3% | SF-268 CNS 51.9%
active: NCI-H322M lung 9.3% | HOP-92 NSCLC -4.73% | NCI-H522 lung 1.88% | 786-0 renal -22.6% | COLO 205 colon -42.3% | K-562 leukemia -39.2% | MALME-3M melanoma -78.3% | MDA-MB-231 breast -31.3% | RXF 393 renal -51.7% | SF-295 CNS -37.9% | SF-539 CNS -87.5% | UACC-257 melanoma -40.8% | M14 melanoma -76.9%
